Among the test systems are NCI-H23 lung; NCI-H226 lung; NCI-H322M lung; HOP-62 NSCLC; NCI-H460 lung; HOP-92 NSCLC; NCI-H522 lung; A549/ATCC NSCLC; 786-0 renal; DU-145 prostate; K-562 leukemia; MALME-3M melanoma; MDA-MB-231 breast; SF-268 CNS; SF-295 CNS; SF-539 CNS; M14 melanoma; RXF 393 renal; UACC-257 melanoma; COLO 205 colon.
Common to all, as to assay: NCI-60 one-dose screen, 48 h (100 = growth as untreated, 0 = no growth, -100 = all killed)
Details in all cases: 10 µM unless noted

Structures are written as SMILES. The panel holds about 83,000 compounds, 20% with a hit somewhere; the sample as a whole holds those more often.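 Activity criterion: percent growth below 10, measured after cells in 96-well plates were exposed to a single compound concentration for 48 hours.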 Unmarked numbers belong to inactive results. Active and inactive are the calls of the source.

In the case of `COC(=O)[C@]12CC[C@@H](C)[C@H](C)[C@@H]1C1=CC[C@@H]3[C@@]4(C)C[C@@H](OC(=O)/C=C/c5ccccc5)[C@H](O)[C@@](C)(CO)[C@@H]4[C@H](O)C[C@@]3(C)[C@]1(C)CC2`, the growth in the assay with NCI-H23 lung is 4.71% (active); in the assay with NCI-H226 lung it was 0.734% (active); in the assay on NCI-H322M lung it was 37.9%; with HOP-62 NSCLC, 11.6%; in the assay on NCI-H460 lung, -39.6% (active); with HOP-92 NSCLC, -3.66% (active). Moreover, the growth was -59.6% (active) in the assay with NCI-H522 lung; 5.1% (active) in the assay with A549/ATCC NSCLC; -29% (active) in the assay on 786-0 renal; 9.11% (active) in the assay on DU-145 prostate; 1.96% (active) in the assay on K-562 leukemia; 3.65% (active) in the assay on MALME-3M melanoma. Further, the growth in the assay on MDA-MB-231 breast was -72.7% (active); in the assay with SF-268 CNS, 17.4%; with SF-295 CNS, -16.4% (active); in the assay with SF-539 CNS, -49.1% (active); with M14 melanoma, 16%.
In the case of `Cc1ccc(N=C2CSc3nnc(-c4csc5c4CCCC5)n3N2)cc1`, the growth with NCI-H23 lung was 41%; in the assay with NCI-H226 lung, 69.5%; with NCI-H322M lung it was 57.9%; in the assay on HOP-62 NSCLC, 27.9%; in the assay with NCI-H460 lung, 11.8%; in the assay with HOP-92 NSCLC, 67.7%. In addition, the growth was 29% with NCI-H522 lung; 26.5% in the assay with A549/ATCC NSCLC; 32.3% with 786-0 renal; 25.4% with DU-145 prostate; 10.7% in the assay with K-562 leukemia; 70.6% in the assay with MALME-3M melanoma. For the same compound, the growth with MDA-MB-231 breast was 43%; in the assay on SF-268 CNS it was 40.8%; in the assay with SF-295 CNS, -6.51% (active); in the assay with SF-539 CNS it was -2.46% (active); with M14 melanoma, 5.9% (active).
Turning to `CCN1CCN(c2cc(C)nc(N(CCCNc3ccnc4cc(Cl)ccc34)Cc3cccs3)n2)CC1`, the growth in the assay with NCI-H23 lung was 49%; with NCI-H226 lung, 57.6%; in the assay with NCI-H322M lung, 12%; in the assay with HOP-62 NSCLC, -25.4% (active); with NCI-H460 lung, 5.44% (active); with HOP-92 NSCLC it was 11.6%. Besides, the growth in the assay on NCI-H522 lung was 8.27% (active); in the assay on A549/ATCC NSCLC it was 20.1%; in the assay with 786-0 renal, -71.8% (active); with DU-145 prostate, 26.4%; with K-562 leukemia it was -14.2% (active); with MALME-3M melanoma, -85.7% (active). The growth with MDA-MB-231 breast is -20% (active); in the assay with RXF 393 renal it was -53.8% (active); in the assay with SF-268 CNS it was 7.31% (active); in the assay on SF-295 CNS, -69.4% (active); in the assay with SF-539 CNS, -89.8% (active).
With `CC(N)C(Cc1ccc(Cl)cc1)c1ccc(Cl)cc1` (centres undefined), the growth in the assay on NCI-H23 lung was 92.8%; in the assay on NCI-H226 lung it was 88.2%; with NCI-H322M lung it was 83.4%; in the assay with HOP-62 NSCLC, 56%; in the assay on NCI-H460 lung it was 66%; with HOP-92 NSCLC, 21.5%. The growth with NCI-H522 lung was -18.1% (active); in the assay on A549/ATCC NSCLC, 42.1%; in the assay with 786-0 renal, 57.1%; with DU-145 prostate, 61%; in the assay on K-562 leukemia, 0.46% (active); in the assay with MALME-3M melanoma it was 80.3%. The growth with MDA-MB-231 breast is 35.5%; in the assay with SF-268 CNS, 62.6%; in the assay with SF-295 CNS it was 84.9%; in the assay with SF-539 CNS, 80.8%; with M14 melanoma, 47.6%.
Take `CC(C)(C)OC(=O)N1CCC(O)[C@@H](O[Si](c2ccccc2)(c2ccccc2)C(C)(C)C)[C@H]1/C=C/c1ccccc1` (some centres undefined): the growth is 34.4% in the assay on NCI-H23 lung; 47.9% in the assay with NCI-H226 lung; 83.5% in the assay on NCI-H322M lung; 67.4% in the assay on HOP-62 NSCLC; 36.1% with NCI-H460 lung; 36% with HOP-92 NSCLC. The growth in the assay with NCI-H522 lung is 30.1%; in the assay on A549/ATCC NSCLC it was 41.9%; with 786-0 renal it was 52.2%; in the assay with DU-145 prostate it was 57.6%; in the assay with K-562 leukemia, 38.7%; with MALME-3M melanoma, 47.3%. The growth in the assay on MDA-MB-231 breast is 49.5%; with RXF 393 renal, 6.38% (active); in the assay on SF-268 CNS, 52.5%; in the assay on SF-295 CNS, 36.7%; in the assay with SF-539 CNS it was 57.1%; in the assay on UACC-257 melanoma it was 40.8%. For the same compound, the growth with M14 melanoma is 50%.
As to `CCN(CC)CCOc1ccc(/C(=C(\C)c2ccc(Cl)cc2)c2ccc(Cl)cc2)cc1`, the growth with NCI-H23 lung is 60.7%; in the assay with NCI-H226 lung, 102%; in the assay with NCI-H322M lung, 87.3%; with HOP-62 NSCLC it was 95.2%; in the assay on NCI-H460 lung, 36.4%; in the assay on HOP-92 NSCLC, 80.5%. Besides, the growth with NCI-H522 lung was 81.7%; in the assay on A549/ATCC NSCLC it was 45.2%; in the assay on 786-0 renal it was 60.2%; with DU-145 prostate, 97.2%; with K-562 leukemia, 7.09% (active); with MALME-3M melanoma, 87.2%. The growth was 84.3% in the assay with MDA-MB-231 breast; 51.2% with RXF 393 renal; 80.7% in the assay with SF-268 CNS; 65.2% in the assay with SF-295 CNS; 67% in the assay on SF-539 CNS; 96.1% in the assay on UACC-257 melanoma. Also, the growth in the assay on M14 melanoma is 71%.
For `CCc1nc2cc(/C=C/C(=O)NO)ccc2c(=O)n1CCc1ccc(F)cc1`, the growth was 1.11% (active) with NCI-H23 lung; 20.3% in the assay with NCI-H226 lung; 18.6% with NCI-H322M lung; -11.8% (active) in the assay on HOP-62 NSCLC; 4.24% (active) in the assay with NCI-H460 lung; -4.03% (active) with HOP-92 NSCLC. The growth with NCI-H522 lung was 3.72% (active); in the assay on A549/ATCC NSCLC, 7.13% (active); in the assay on 786-0 renal, -23% (active); with DU-145 prostate it was -5.02% (active); in the assay on K-562 leukemia, 4.68% (active); in the assay on MDA-MB-231 breast it was -6.12% (active). Also, the growth is -29.5% (active) with RXF 393 renal; 9.29% (active) with SF-268 CNS; 10.4% with SF-295 CNS; 4.06% (active) in the assay on SF-539 CNS; 6.79% (active) in the assay on M14 melanoma.
Take `COC(=O)c1[nH]cnc1/N=N/N(C)CCO`: the growth in the assay on NCI-H23 lung was 96.3%; in the assay on NCI-H226 lung it was 101%; in the assay with NCI-H322M lung it was 108%; with HOP-62 NSCLC, 97.4%; in the assay on NCI-H460 lung, 105%; in the assay on HOP-92 NSCLC it was 128%. In addition, the growth was 92% in the assay with NCI-H522 lung; 109% in the assay on A549/ATCC NSCLC; 93.5% in the assay with 786-0 renal; 120% in the assay with COLO 205 colon; 110% with DU-145 prostate; 119% with MALME-3M melanoma. In addition, the growth in the assay with MDA-MB-231 breast was 118%; in the assay on SF-268 CNS, 93%; with SF-295 CNS, 112%; with SF-539 CNS, 95%; in the assay with M14 melanoma, 101%.
`CCOc1cc2ncc(C#N)c(Nc3ccc(OCc4ccccn4)c(Cl)c3)c2cc1NC(=O)/C=C/CN(C)C`: the growth with NCI-H23 lung is 39.9%; in the assay with NCI-H226 lung, 47.2%; with NCI-H322M lung, 0.942% (active); in the assay with HOP-62 NSCLC it was 38.6%; with NCI-H460 lung, -62.2% (active); with HOP-92 NSCLC, 39.3%. Moreover, the growth is 6.98% (active) in the assay with NCI-H522 lung; 22.3% with A549/ATCC NSCLC; -74.7% (active) in the assay on 786-0 renal; 4.49% (active) in the assay with DU-145 prostate; -47.5% (active) in the assay with K-562 leukemia; -72.3% (active) with MALME-3M melanoma. The growth in the assay with MDA-MB-231 breast is -40% (active); in the assay on RXF 393 renal it was -77.4% (active); with SF-268 CNS it was -36.7% (active); in the assay with SF-295 CNS, 54.1%; in the assay with SF-539 CNS, 22%; in the assay on UACC-257 melanoma, 52.8%. Besides, the growth in the assay on M14 melanoma was -82.4% (active).

For the origin of these results see PubChem BioAssay (NCI).
